# Laboratory results: PubChem BioAssay (Tox21)
# Inconclusive results are not listed. Values without a mark were called inactive. Activity calls are given as the source filed them. Calls follow the shape of the dose curve; as a rule, active = well fitted inhibition curve with a large enough effect in the repeat runs; inconclusive = weak or mixed curves; inactive = no such curve, though single readings can be large or run the other way.
# Target: Cytochrome P450 2D6 (Homo sapiens) (UniProt P10635)
# Experiment: Cytochrome P450 Family 2 Subfamily D Member 6 (CYP2D6) small molecule antagonists: luciferase reporter qHTS assay (AID 1671196); also: nearly all actives have a fitted effect of over 50% in size
# Conditions: P450-Glo CYP2D6 enzyme assay, luciferin luminescence, 1 h; series mostly up to 115 µM; activity change, negative = inhibition: at the top concentration
# Excerpt: U.S. Tox21 Program National Center for Advancing Translational Sciences [NCATS] U.S. Environmental Protection Agency [EPA] National Institutes of Environmental Health Sciences [NIEHS] National Toxicology Program [NTP] U.S. Food and Drug Administration [FDA] Tox21 Assay Overview: Cytochrome P450 (CYP) enzymes are membrane-bound hemeproteins that play a key role in metabolism of drugs and xenobiotics. Evaluation of the effect of chemicals on CYP isozymes is useful to minimize the adverse drug reactions and toxicities in drug development process. Tox21 chemicals were tested for their effect on CYP enzyme activities by using P450-Glo (TM) screening systems (Promega Corporation, Madison, WI). These systems provide a luminescent method containing proluciferin substrates and are converted to luciferin products by CYP isozymes. The luciferin products formed are detected with a luciferin detection reagent, and the amount of light produced is proportional to CYP activity. P450-Glo (TM) CYP2D6 screening system (Catalog. No. V9890) was used to detect the compounds that interfere in CYP2D6 activity.
# Tox21 Assay Protocol Summary: Two ul of enzyme-substrate mix was dispensed into medium binding white/solid 1536-well plates (Greiner Bio-One North America Inc., Monroe, NC) using a BioRaptr Flying Reagent Dispenser (FRD, Beckman Coulter, Brea, CA). […] The assay plates were incubated at room temperature for 10 min. Then 2 ul of NADPH regeneration solution was added to each well of the assay plates using an FRD and incubated at room temperature for 1 h. The reaction was stopped by adding 4 ul of detection reagent using an FRD and after 20 min incubation at room temperature the luminescence signal was measured using a ViewLux plate reader (Perkin Elmer, Shelton, CT). Data were expressed as relative luminescence units.
# % is scaled to controls: 0 for no effect and ±100 for the full control effect; potency is read from the fitted curve at half-maximal effect.
# Cytochrome P450 2D6 (Homo sapiens), sequence (P10635 whole entry, looked up): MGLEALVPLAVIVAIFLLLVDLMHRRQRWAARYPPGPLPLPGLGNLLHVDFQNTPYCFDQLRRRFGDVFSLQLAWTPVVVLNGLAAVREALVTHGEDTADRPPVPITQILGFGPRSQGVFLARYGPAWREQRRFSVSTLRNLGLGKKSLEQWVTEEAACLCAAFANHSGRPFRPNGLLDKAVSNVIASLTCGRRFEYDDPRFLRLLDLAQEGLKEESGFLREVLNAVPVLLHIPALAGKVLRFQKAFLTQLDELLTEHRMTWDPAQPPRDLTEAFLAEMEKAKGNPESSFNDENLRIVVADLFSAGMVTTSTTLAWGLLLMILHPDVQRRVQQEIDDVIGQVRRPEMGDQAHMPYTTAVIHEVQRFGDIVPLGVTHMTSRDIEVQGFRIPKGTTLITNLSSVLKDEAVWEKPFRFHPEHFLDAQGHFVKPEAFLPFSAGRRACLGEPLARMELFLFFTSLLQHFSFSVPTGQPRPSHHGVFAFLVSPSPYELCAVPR
SMILES,"activity change, negative = inhibition",Potency
CCCC(=O)OCC,0.3%,–
CCN(CC)CCNC(C(=O)OCCC(C)C)c1ccccc1 (stereo not given),–,1.74 µM (active)
CCc1nn(C2CCCCC2)c2cc(C3(C#N)CCC(C(=O)O)CC3)ccc12 (stereo not given),-10.3%,–
N#Cc1cc2ccccc2c2ccccc12,-39.3%,–
c1ccc(CNCc2ccccc2)cc1,–,1.12 µM (active)
CCCCOC(=O)c1ccccc1C(=O)OCC(CC)CCCC (stereo not given),-20.9%,–
O=c1[nH]cnc2ccccc12,-6.46%,–
CC(=O)Nc1ccc(/C=N/NC(N)=S)cc1,-18.2% [at 53 µM],–
Cc1ncsc1CCO,-9.1%,–
CCCC(C)C,-15.8%,–
C1CCC2OC2C1 (stereo not given),-15.1%,–
CCCCCCCCCCCCCCCC(=O)OC/C=C(C)/C=C/C=C(C)/C=C/C1=C(C)CCCC1(C)C,-15.9%,–
COCCO,0.145%,–
O=[N+]([O-])c1cccc(Cl)c1Cl,0.667%,–
Cc1ccc(C)o1,-9.76%,–
O=[N+]([O-])c1cc[n+]([O-])cc1,–,35.6 µM (active)
CCC(C)N(C)C(=O)c1cc2ccccc2c(-c2ccccc2Cl)n1 (stereo not given),-13.6% [at 53 µM],–
CC[C@H](C)[C@@H](C(=O)O)n1sc2ccccc2c1=O,17.6%,–
C=CC(C)(CCC=C(C)C)OC(=O)c1ccccc1 (stereo not given),-22.2%,–
CCCC[C@H]1CN(CC2CCOCC2)C(=O)OC12CCN(C1(C)CCN(C(=O)c3c(C)ncnc3C)CC1)CC2,-13.7%,–

SMILES,"activity change, negative = inhibition",Potency
N#Cc1c(F)cccc1F,-13.3%,–
CC(C)CCCC(C)CCO (stereo not given),-1.97%,–
CCCCCCCCC(CO)CCCCCC (stereo not given),-12.1%,–
CC(C)c1ccc2c(C(C)C)cc(C(C)C)c(S(=O)(=O)O)c2c1,1.14%,–
O=C(CCN1CCN2CCCC2C1)N1c2ccccc2Sc2ccc(Cl)cc21 (stereo not given),–,6.74 µM (active)
CC(=O)NCCCS(=O)(=O)O,-15.6% [at 53 µM],–
Cc1occc1S,-18%,–
CC(=O)OC/C=C/c1ccccc1,-1.75%,–
Nc1nc(CC(=O)O)cs1,–,28.3 µM (active)
C=CC[N+]1([C@H]2C[C@H]3[C@@H]4CC[C@H]5C[C@H](OC(C)=O)[C@@H](N6CCCCC6)C[C@]5(C)[C@H]4CC[C@]3(C)[C@H]2OC(=O)CC)CCCCC1,–,11 µM (active)
CCCCCC(CO)CCC (stereo not given),0.892%,–
CCCCCCCC/C=C\CCCCCCCC(N)=O,–,50.2 µM (active)
O=C(O)Cn1c(C(=O)Nc2nc(-c3ccccc3Cl)cs2)cc2ccccc21,-0.47% [at 53 µM],–
S=C(S)NCCNC(=S)S,-17%,–
CCOc1cc(OCC)c(C(=O)CCC(=O)O)cc1OCC,-5.74% [at 53 µM],–
CCCCCOC(=O)COc1cc(N2C(=O)C3=C(CCCC3)C2=O)c(F)cc1Cl,–,25.2 µM (active)
N#CCc1cccc(C(F)(F)F)c1,-21.9%,–
CC(=O)SCc1ccco1,-12%,–
CCOC(=O)CC(C)C,-3.25%,–
O=C=NC1CCC(CC2CCC(N=C=O)CC2)CC1 (stereo not given),–,35.6 µM (active)
